Assay [1] can be described thus: A CellTox Green Cytotoxicity Assay to monitor cytotoxicity in HEK293 cells - 8 hour (AID 1224884). Note: nearly all actives have a fitted effect of over 35% in size. Note: potency is the fitted concentration of half-maximal effect. In outline: (§1)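 Dead-cell fluorescence measured kinetically: asymmetric cyanine dye, HEK293, 600 cells/well, 5 h settle, 23 nL cpd/DMSO, 37 C, reads 0–40 h every 8 h.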
Assay [2] can be described thus: A CellTox Green Cytotoxicity Assay to monitor cytotoxicity in HEK293 cells - 16 hour (AID 1224888). Note: nearly all actives have a fitted effect of over 35% in size. Note: potency is the fitted concentration of half-maximal effect. Put shortly:
as §1

Assay [3] can be described thus: qHTS RealTime-Glo MT Cell Viability Assay in HepG2 cells - 0 hour (AID 1224889). Note: % is set by controls: 0 for no effect and ±100 for the full control effect; nearly all actives have a fitted effect of over 50% in size. Put shortly: (§2)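 Compound treatment began 5 h after plating HepG2 cells (600/well) with NanoLuc luciferase and prosubstrate. Plates stayed at 37 C for 40 h; luminescence was captured at six time points, 0 h through 40 h.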
For orientation: Quantitative high-throughput screening tests each substance at several concentrations.

Assay [4] in a line: A CellTox Green Cytotoxicity Assay to monitor cytotoxicity in HepG2 cells - 8 hour (AID 1224890). Note: nearly all actives have a fitted effect of over 45% in size. Note: potency is the fitted concentration of half-maximal effect. In outline: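 First, HepG2 cells (600/well) mixed with reagent were plated; second, after 5 h at 37 C they received compounds via pintool; third, fluorescence was measured at 0 h through 40 h at 8 h intervals.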
Assay [5] in a line: qHTS assay to identify small molecule antagonists of the estrogen receptor alpha (ER-alpha) signaling pathway using the BG1 cell line in the presence of 0.1 nM 17-beta-estradiol - cell viability counter screen (AID 1259241). Note: nearly all actives have a fitted effect of over 40% in size. Note: potency is the fitted concentration of half-maximal effect. In outline:
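CellTiter-Fluor read (30 min, 37C) on ER-alpha/ERE-luc VM7Luc4E2 cells; 22 hr compound treatment; agonist 0.1 nM E2 final; same-well multiplex.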

Assay [6] in a line: qHTS assay to identify small molecule antagonists of the androgen receptor (AR) signaling pathway using the MDA cell line in the presence of 0.5 nM R1881 - cell viability counter screen (AID 1259242). Note: % is set by controls: 0 for no effect and ±100 for the full control effect; nearly all actives have a fitted effect of over 45% in size. In outline:
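qHTS format. MDA-kb2 (MMTV-luc, AR/GR responsive) + cpd + 0.5 nM R1881 final, 16 hr 37C/0% CO2 → CellTiter-Fluor 30 min → fluorescence intensity.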

In assay [7] the target is Androgen receptor (Homo sapiens) (UniProt P10275). Put plainly: qHTS assay to identify small molecule antagonists of the androgen receptor (AR) signaling pathway using the MDA cell line in the presence of 0.5 nM R1881 (AID 1259243). Note: nearly all actives have a fitted effect of over 50% in size. Note: potency is the fitted concentration of half-maximal effect. Put shortly:
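Antagonist mode quantitative HTS in MDA-kb2 MMTV-luciferase cells, agonist R1881 at 0.5 nM final, 16 hr exposure at 37C and 0% CO2, luminescent detection.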

The target of assay [8] is Estrogen receptor (Homo sapiens) (UniProt P03372). Put plainly: qHTS assay to identify small molecule antagonists of the estrogen receptor alpha (ER-alpha) signaling pathway using the BG1 cell line in the presence of 0.1 nM 17-beta-estradiol (AID 1259244). Note: nearly all actives have a fitted effect of over 50% in size. Note: potency is the fitted concentration of half-maximal effect. Put shortly:
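Reporter is a stably transfected luciferase under four estrogen responsive elements in VM7Luc4E2 cells expressing native full-length ER-alpha; inhibition of 0.1 nM (final) 17beta-estradiol-driven signal over 22 h is read by luminescence.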

The nature of assay [9]: qHTS assay to identify small molecule HDAC inhibitors (AID 1259364).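 Note: wild-type HCT-116 cells with endogenous class I/II HDAC activity; top concentration of the series differs between compounds; % is set by controls: 0 for no effect and ±100 for the full control effect; nearly all actives have a fitted effect of over 45% in size.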 Put shortly:
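Quantitative high-throughput format: overnight-seeded HCT-116 cells got compounds for 2 hr at 37C; HDAC-Glo I/II reagent added, 30 min RT, luminescence measured.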

Assay [10] is described as follows: qHTS assay to identify small molecule HDAC inhibitors - cell viability counter screen (AID 1259365). Note: series mostly up to about 92 µM; % is set by controls: 0 for no effect and ±100 for the full control effect; nearly all actives have a fitted effect of over 50% in size. Put shortly: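 To flag cytotoxic hits, 1,500 wild-type HCT-116 cells per well, plated the day before, receive test compounds for 2hr at 37 C before CellTiter-Glo reagent and a luminescence read.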
Assay [11] is described as follows: qHTS assay to identify small molecule agonists of the sonic hedgehog signaling (Shh) pathway (AID 1259368; calls by dose curve;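 note: NIH/3T3-derived 3T3Gli1-Luc cells carrying a stable Gli1-driven firefly luciferase reporter; series mostly up to about 92 µM; % is set by controls: 0 for no effect and ±100 for the full control effect; nearly all actives have a fitted effect of over 15% in size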). Put shortly: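 Quantitative high-throughput format using a Gli1-driven firefly luciferase reporter line derived from NIH/3T3 cells. After a 24 hr compound treatment at 37 C and 5% CO2, luminescence reported Gli1 response element activity.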
Assay [12] can be described thus: qHTS assay to identify small molecule antagonists of the sonic hedgehog signaling (Shh) pathway (AID 1259369; calls by dose curve; note: nearly all actives have a fitted effect of over 45% in size; note: potency is the fitted concentration of half-maximal effect). In outline:
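Stable Gli1-Luc reporter NIH/3T3 clone; quantitative HTS in stimulated mode with conditioned medium. Luminescence measured after 24hr compound treatment at 37 C.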

Assay [13] has as its target Estrogen receptor beta (Homo sapiens) (UniProt Q92731). The assay is described as follows: qHTS assay to identify small molecule agonists of the estrogen receptor beta (ER-beta) signaling pathway (AID 1259377; active = well fitted activation curve with a large enough effect in the signal ratio in the repeat runs, not every such curve was filed as active; the % refers to the signal ratio; note: % is set by controls: 0 for no effect and ±100 for the full control effect). In outline: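 Screening used GripTite ER-beta-UAS-bla cells held in 2% charcoal-stripped FBS medium. After overnight (16 hr) compound incubation at 37C, beta-lactamase activity was detected with a FRET substrate by fluorescence.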

Assay [14] in a line: qHTS assay to identify small molecule agonists of the sonic hedgehog signaling (Shh) pathway - cell viability counter screen (AID 1259366). Note: nearly all actives have a fitted effect of over 50% in size. Note: potency is the fitted concentration of half-maximal effect. Put shortly: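 Fluorescence from CellTiter-Fluor reports live cells in this counter screen. NIH/3T3-derived Gli1-Luc reporter cells receive test compounds for 24hr at 37C; reagent goes in at 23hr.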
The nature of assay [15]: qHTS RealTime-Glo MT Cell Viability Assay in HepG2 cells - 16 hour (AID 1224885). Note: nearly all actives have a fitted effect of over 50% in size. Note: potency is the fitted concentration of half-maximal effect. In outline:
as §2

Assay [16] in a line: qHTS RealTime-Glo MT Cell Viability Assay in HEK293 cells - 24 hour (AID 1224886). Put shortly: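 Quantitative high-throughput screen of the Tox21 10K library in HEK293: cells and RealTime-Glo reagents plated together, compound added at 5 h, luminescence monitored through 40 h at 37 C.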
Assay [17] in a line: qHTS assay to identify small molecule antagonists of the sonic hedgehog signaling (Shh) pathway - cell viability counter screen (AID 1259367). Note: nearly all actives have a fitted effect of over 55% in size. Note: potency is the fitted concentration of half-maximal effect. Put shortly:
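Fluorescence read-out (CellTiter-Fluor, 1 hr at 37C) taken after 23 hr compound treatment of 3T3 Gli1-Luc cells stimulated with conditioned medium. Cells were seeded at 2,000 per well and pre-incubated 4 hr.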

A short description of assay [18]: qHTS assay to identify small molecule phospholipidosis (PLD) inducers (AID 1259344; active = well fitted curve in the direction sought with a large enough effect; an effect the other way counts as inactive or inconclusive; note: % is set by controls: 0 for no effect and ±100 for the full control effect). Put shortly:
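Read-out is LipidTOX Red fluorescence (ex 595/em 615) imaged in HepG2 cells after 24 h compound exposure at 37 C, with Hoechst nuclear counterstain (ex 352/em 461) allowing per-cell normalisation.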

The nature of assay [19]: qHTS RealTime-Glo MT Cell Viability Assay in HEK293 cells - 8 hour (AID 1224887). Note: nearly all actives have a fitted effect of over 50% in size. Note: potency is the fitted concentration of half-maximal effect. In outline: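 600 HEK293 cells per well, dispensed already mixed with RealTime-Glo MT reagents. Compound dosing came 5 h later. The same wells were read for luminescence at 0, 8, 16, 24, 32 and 40 h of exposure at 37 C.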
Assay [20] has as its target Estrogen receptor beta (Homo sapiens) (UniProt Q92731). The assay is described as follows: qHTS assay to identify small molecule antagonists of the estrogen receptor beta (ER-beta) signaling pathway (AID 1259378; active = well fitted inhibition curve with a large enough effect in the signal ratio in the repeat runs, not every such curve was filed as active; the % refers to the signal ratio; note: % is set by controls: 0 for no effect and ±100 for the full control effect). In outline: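 ER-beta-UAS-bla HEK293T cells in 2% charcoal-stripped FBS medium treated with compound plus 1nM final 17-beta-estradiol for 16 hr at 37C. Beta-lactamase reporter read by FRET substrate fluorescence after 2 hours at room temperature.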

This is an account of results in PubChem BioAssay (Tox21).

SMILES strings stand for the structures. A number with no mark means an inactive call. Records with an inconclusive call do not appear. The source made the active and inactive calls. Unless noted, calls come from the whole dose curve; as a rule, active = well fitted curve in the direction sought with a large enough effect in the repeat runs; inconclusive = weak or mixed curves; inactive = no such curve, though single readings can be large; an effect the other way counts as inactive or inconclusive.

Androgen receptor (Homo sapiens), sequence (P10275 whole entry, looked up): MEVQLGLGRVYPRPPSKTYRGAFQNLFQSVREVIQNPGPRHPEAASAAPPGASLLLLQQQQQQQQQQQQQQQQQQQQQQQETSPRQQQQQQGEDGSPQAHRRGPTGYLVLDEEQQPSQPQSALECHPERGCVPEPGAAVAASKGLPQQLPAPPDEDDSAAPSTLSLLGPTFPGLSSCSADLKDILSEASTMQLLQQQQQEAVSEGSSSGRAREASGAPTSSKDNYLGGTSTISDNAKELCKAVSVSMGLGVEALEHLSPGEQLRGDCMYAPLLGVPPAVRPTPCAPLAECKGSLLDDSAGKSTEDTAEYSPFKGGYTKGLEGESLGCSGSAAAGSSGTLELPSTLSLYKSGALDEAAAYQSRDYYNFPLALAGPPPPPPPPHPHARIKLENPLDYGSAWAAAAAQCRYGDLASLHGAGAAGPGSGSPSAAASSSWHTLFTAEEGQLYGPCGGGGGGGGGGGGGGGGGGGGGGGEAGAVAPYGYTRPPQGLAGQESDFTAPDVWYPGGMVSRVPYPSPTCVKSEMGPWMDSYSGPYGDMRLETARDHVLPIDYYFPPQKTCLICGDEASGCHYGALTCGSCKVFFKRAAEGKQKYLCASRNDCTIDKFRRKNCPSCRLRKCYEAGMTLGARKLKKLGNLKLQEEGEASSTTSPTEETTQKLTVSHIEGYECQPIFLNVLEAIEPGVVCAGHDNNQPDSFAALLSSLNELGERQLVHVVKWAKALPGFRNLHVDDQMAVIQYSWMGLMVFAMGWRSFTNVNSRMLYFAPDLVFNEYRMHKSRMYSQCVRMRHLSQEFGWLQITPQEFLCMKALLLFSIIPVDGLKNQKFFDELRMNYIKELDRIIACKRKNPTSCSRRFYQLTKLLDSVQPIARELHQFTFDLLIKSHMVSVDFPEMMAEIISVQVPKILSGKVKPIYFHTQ
Estrogen receptor beta (Homo sapiens), sequence (Q92731 whole entry, looked up): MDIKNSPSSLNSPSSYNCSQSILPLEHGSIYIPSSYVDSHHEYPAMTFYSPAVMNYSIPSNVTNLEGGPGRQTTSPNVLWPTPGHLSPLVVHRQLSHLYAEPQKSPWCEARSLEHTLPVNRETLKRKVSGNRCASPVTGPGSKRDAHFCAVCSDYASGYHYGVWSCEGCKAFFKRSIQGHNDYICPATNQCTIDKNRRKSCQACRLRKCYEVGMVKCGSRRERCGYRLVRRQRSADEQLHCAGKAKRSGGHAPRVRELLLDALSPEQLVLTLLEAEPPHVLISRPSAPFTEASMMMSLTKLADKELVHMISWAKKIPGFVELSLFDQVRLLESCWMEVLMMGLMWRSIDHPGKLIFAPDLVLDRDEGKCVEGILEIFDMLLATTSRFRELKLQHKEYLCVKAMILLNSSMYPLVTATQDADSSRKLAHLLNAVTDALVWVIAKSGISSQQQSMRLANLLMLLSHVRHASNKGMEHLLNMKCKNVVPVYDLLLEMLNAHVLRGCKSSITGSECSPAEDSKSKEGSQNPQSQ
Estrogen receptor (Homo sapiens), sequence (P03372 whole entry, looked up): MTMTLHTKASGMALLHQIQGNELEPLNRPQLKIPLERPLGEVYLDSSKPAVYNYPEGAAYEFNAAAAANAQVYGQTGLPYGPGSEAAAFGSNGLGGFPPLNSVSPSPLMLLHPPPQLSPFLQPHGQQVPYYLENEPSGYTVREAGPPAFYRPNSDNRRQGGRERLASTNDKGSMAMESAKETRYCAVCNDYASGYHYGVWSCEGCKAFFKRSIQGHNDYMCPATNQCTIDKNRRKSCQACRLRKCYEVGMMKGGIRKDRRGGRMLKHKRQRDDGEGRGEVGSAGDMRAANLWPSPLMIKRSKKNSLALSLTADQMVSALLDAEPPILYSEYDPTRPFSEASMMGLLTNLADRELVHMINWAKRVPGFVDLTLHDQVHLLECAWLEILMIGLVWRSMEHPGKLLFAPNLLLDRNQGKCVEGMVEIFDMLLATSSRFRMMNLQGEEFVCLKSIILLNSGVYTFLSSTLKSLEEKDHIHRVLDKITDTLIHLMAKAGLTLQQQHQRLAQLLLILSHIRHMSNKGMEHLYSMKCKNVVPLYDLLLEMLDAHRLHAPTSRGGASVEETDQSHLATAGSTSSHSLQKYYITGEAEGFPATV

Turning to `O[Si](c1ccccc1)(c1ccccc1)c1ccccc1`, the Potency result in assay [1], in [2], in assay [3], in [4], in assay [5] and in assay [6] was “inactive” each time. The Potency entry in [8], in assay [9], in assay [10] and in assay [11] was “inactive” throughout. Besides, the Potency in assay [7] is 30.6 µM (active); in assay [12], 12.2 µM (active). In assay [13], the molecule was called inactive.

Consider `O=S(=O)(c1ccc(OCc2ccccc2)cc1)c1ccccc1O`, for which the Potency result in assay [1], in assay [2], in assay [3], in assay [4], in assay [5] and in [6] was “inactive” throughout. Also, the Potency result in assay [9], in assay [10], in [14] and in [11] was “inactive” in each case. Moreover, the Potency in assay [8] was 27.3 µM (active).

In the case of `CC(=O)[C@]1(O)Cc2c(O)c3c(c(O)c2[C@@H](O[C@H]2C[C@H](N)[C@H](O)[C@H](C)O2)C1)C(=O)c1ccccc1C3=O`, the Potency is 12 µM (active) in [15]; 0.12 µM (active) in assay [16]; 23.9 µM (active) in assay [4]; 10.6 µM (active) in assay [5]; 0.531 µM (active) in assay [7]; 0.944 µM (active) in assay [14]. Moreover, the Potency in assay [17] was 1.19 µM (active); in assay [12], 0.0133 µM (active). Moreover, the Potency result in [2], in assay [3], in assay [8], in assay [9] and in assay [11] was “inactive” throughout.

Consider `C1=CCCC1`, for which the Potency result in assay [15], in assay [3], in assay [4], in [5], in assay [6] and in [7] was “inactive” in each case. Besides, the Potency result in assay [8], in assay [9], in assay [14], in assay [17], in assay [11] and in assay [12] was “inactive” each time.

Regarding `CN1CCN(CCCN2c3ccccc3Sc3ccc(C(F)(F)F)cc32)CC1`, the Potency in assay [1] is 23.9 µM (active); in [2] it was 23.9 µM (active); in assay [14] it was 26.6 µM (active); in [12] it was 10.6 µM (active). Besides, the Potency result in assay [5], in assay [9], in assay [17] and in assay [11] was “inactive” throughout.

For the molecule `C=CC1=C(C(=O)O)N2C(=O)[C@@H](NC(=O)/C(=N/OCC(=O)O)c3csc(N)n3)[C@H]2SC1` (stereo in doubt), the Potency result in assay [18] was “inactive”.

Take `CCCCCCCCCCCC(=O)Cl`: the Potency result in assay [15], in assay [19], in assay [2], in [3], in assay [4] and in assay [5] was “inactive” throughout. Moreover, the Potency entry in assay [6], in assay [8], in assay [9], in assay [14], in [17] and in [11] was “inactive” throughout. Moreover, the Potency entry in assay [12] was “inactive”.

With `Nc1nc(NC2CC2)c2ncn([C@@H]3C=C[C@@H](CO)C3)c2n1`, the Potency entry in [18] was “inactive”.

On to `Cc1ncc(C[n+]2csc(CCOP(=O)(O)O)c2C)c(N)n1`, for which the Potency entry in [18] is “inactive”.

Take `FC(F)(F)COCC(F)(F)F`: the Potency result in [18] is “inactive”.

`CCN(CC)CCNC(=O)c1ccc(NS(C)(=O)=O)cc1`: the PLD induction in assay [18] is -0.241% [at 7.66 µM].

As for `CN[C@H](CC(C)C)C(=O)N[C@H]1C(=O)N[C@@H](CC(N)=O)C(=O)N[C@H]2C(=O)N[C@H]3C(=O)N[C@H](C(=O)N[C@@H](C(=O)O)c4cc(O)cc(O)c4-c4cc3ccc4O)[C@H](O)c3ccc(c(Cl)c3)Oc3cc2cc(c3O[C@@H]2O[C@H](CO)[C@@H](O)[C@H](O)[C@H]2O[C@H]2C[C@](C)(N)C(O)[C@H](C)O2)Oc2ccc(cc2Cl)[C@H]1O` (some centres undefined), the Potency result in assay [18] is “inactive”.

For `CCCCCc1ccc(O)cc1`, the Potency result in [15], in assay [3], in assay [5], in assay [6], in assay [8] and in assay [9] was “inactive” each time. The Potency entry in assay [10], in assay [11] and in [20] was “inactive” in each case. The Potency in [19] is 21.9 µM (active); in [2], 38.9 µM (active).

For the molecule `CC(C)(C)c1ccc(OC2CCCCC2O)cc1` (centres undefined), the Potency result in assay [15], in assay [3], in assay [4], in [5], in [6] and in [9] was “inactive” in each case. In addition, the Potency result in assay [14] and in assay [11] was “inactive” throughout. In addition, the figures for the Potency in [16], in assay [7] and in [12] were 54.9 µM (active), 61.1 µM (active) and 38.6 µM (active), respectively. Besides, the molecule was classed as inactive in assay [13].
